Inconclusive results are not listed. A number with no mark means an inactive call. Calls follow the shape of the dose curve; as a rule, active = well fitted cell-killing curve with a large enough effect in the repeat runs (not every such curve was filed as active); inconclusive = weak or mixed curves, or effect the other way; inactive = no such curve, though single readings can be large or run the other way.
Experiment: qHTS assay to identify small molecule antagonists of the farnesoid-X-receptor (FXR) signaling pathway - cell viability counter screen (AID 743221); also: nearly all actives have a fitted effect of over 50% in size
Details: FXR-bla HEK293T viability, CellTiter-Glo luminescence, 16 h; series mostly up to 62.6 µM; activity change, negative = cytotoxicity: at the top concentration
Source text: National Center for Advancing Translational Sciences [NCATS]
NIH Chemical Genomics Center [NCGC]
U.S. Environmental Protection Agency [EPA]
National Institutes of Environmental Health Sciences [NIEHS]
National Toxicology Program [NTP]
U.S. Food and Drug Administration [FDA]
The farnesoid-X-receptor (FXR), a nuclear hormone receptor, is highly expressed in liver, intestine, kidney and adrenal cortex. Natural ligands of FXR are the bile acids (Cholic acid, Chenodeoxy cholic acid etc). FXR is an important regulator of diverse metabolic pathways, including the bile acid homeostasis, lipid and glucose metabolisms. FXR regulates the expression of target genes by binding either as a monomer or as a heterodimer with the retinoid X receptor (RXR). Numerous studies have reported that FXR exerts protective function during cholestasis, diabetes, liver regeneration, and cancer. To identify compounds that inhibit FXR signaling, GeneBLAzer FXR-UAS-bla HEK 293T cell line (Invitrogen, Carlsbad, CA) containing a beta-lactamase reporter gene under the control of a UAS response element was used to screen the Tox21 10K compound library. The cytotoxicity of the Tox21 compound library against the FXR-bla cell line was tested in parallel by measuring the cell viability using CellTiter-Glo assay in the same wells.
Tox21 Assay Protocol Summary:
FXR-bla cells were dispensed at 5000 cells/5uL/well in 1536-well black wall/clear bottom plates using a Multidrop Combi (Thermo Fisher Scientific, Waltham, MA) dispenser. After the assay plates were incubated at 37 C and 5% CO2 for 5 h, 23 nL of compounds dissolved in DMSO, positive controls or DMSO only was transferred to the assay plate by a Pintool station (Kalypsys, San Diego, CA), followed by addition of 1 uL Chenodeoxycholic acid (50 uM, final concentration in the wells). The assay plates were incubated at 37C for 16 h. After 1 uL of LiveBLAzerTM B/G FRET substrate was added using a Bioraptr Flying Reagent Dispenser (FRD) workstation (Beckman Coulter, Indianapolis, IN), the plates were incubated at room temperature for 2 h, and fluorescence intensity was measured by an Envision plate reader (PerkinElmer, Shelton, CT). For cell viability readout that measures cytotoxicity, 4uL/well of CellTiter-Glo reagent was added into the assay plates using a Bioraptr FRD. After 30 min incubation at room temperature, the luminescence intensity in the plates was measured using a ViewLux plate reader (PerkinElmer).
In the case of OCC(CO)n1cnc(-c2ccc(F)cc2)c1-c1ccnc(Oc2ccccc2)n1, the “activity change, negative = cytotoxicity” value is reported as -2.85%.
With CS(=O)(=O)c1ccc([C@@H](C[C@H]2CCC(=O)C2)C(=O)Nc2cnccn2)cc1Cl the “activity change, negative = cytotoxicity” value was 5.19%.
In the case of ClC1=C(Cl)C1(Cl)Cl, the “activity change, negative = cytotoxicity” value is reported as 0.289% [at 81.1 µM].
With O=[N+]([O-])c1ccc2ncccc2c1 the “activity change, negative = cytotoxicity” value was -1.01%.
In the case of C/C(C=O)=C\c1ccccc1, the “activity change, negative = cytotoxicity” value is reported as -2.26%.
In the case of CC1CCc2nccnc21 (stereo not given), the “activity change, negative = cytotoxicity” value is reported as 2.85%.
With C=C(C)C(=O)OCCC(F)(F)C(F)(F)C(F)(F)C(F)(F)C(F)(F)C(F)(F)F the “activity change, negative = cytotoxicity” value was -0.418%.
With CCOC(=O)c1ccc(NC(=O)CN2CCCCC2)cc1 the “activity change, negative = cytotoxicity” value was 2.7%.
For CC(C)CC(O)CC(C)C, the “activity change, negative = cytotoxicity” value was -8.5%.
With C1CCCCC1 the “activity change, negative = cytotoxicity” value was 0.638% [at 81.1 µM].
In the case of CCCc1nc2c(C)cc(-c3nc4ccccc4n3C)cc2n1Cc1ccc(-c2ccccc2C(=O)O)cc1, the “activity change, negative = cytotoxicity” value is reported as 5.55%.
With O=P(O)(O)Oc1ccccc1 the “activity change, negative = cytotoxicity” value was -0.26%.
In the case of CCCCCCC(O)CCCCCCCCCCC(=O)OC (stereo not given), the “activity change, negative = cytotoxicity” value is reported as -1.29%.
For COc1cc(C(C)=O)ccc1OCCCN1CCC(c2noc3cc(F)ccc23)CC1, the “activity change, negative = cytotoxicity” value was -20.9%.
For COc1ccc(-c2cc(C(F)F)nn2-c2ccc(S(N)(=O)=O)cc2)cc1F, the “activity change, negative = cytotoxicity” value was 6.07%.
In the case of CCN(CC)CC(=O)Nc1c(C)cccc1C(=O)OC, the “activity change, negative = cytotoxicity” value is reported as 0.0479%.
For Nc1ccc(N=Nc2ccc(N)cc2)cc1, the “activity change, negative = cytotoxicity” value was 13.5%.
For FC(F)(F)C(F)(F)C(F)(F)C(F)(F)CCI, the “activity change, negative = cytotoxicity” value was 0.47% [at 29.1 µM].
For Cc1c[nH]c2ccccc12, the “activity change, negative = cytotoxicity” value was 4.64%.
With COC(OC)OC the “activity change, negative = cytotoxicity” value was 4.89%.
In the case of COc1ccc(CCN(C)CCCN2CCc3cc(OC)c(OC)cc3CC2=O)cc1OC, the “activity change, negative = cytotoxicity” value is reported as -3.93%.
For CC(C)C1CCC(C(=O)N[C@H](Cc2ccccc2)C(=O)O)CC1 (stereo not given in full), the “activity change, negative = cytotoxicity” value was 6.47%.
In the case of CC(C)COC(=O)c1ccc(O)cc1, the “activity change, negative = cytotoxicity” value is reported as -10.1%.
In the case of O=C(Nc1ccc(C(=O)O)c(O)c1)c1ccccc1, the “activity change, negative = cytotoxicity” value is reported as 5.81%.
With COc1cc(NC(C)CCCN)c2ncccc2c1 (stereo not given) the “activity change, negative = cytotoxicity” value was -8.62%.
In the case of Nc1ccc(NC(=O)c2ccc(N)cc2)cc1, the “activity change, negative = cytotoxicity” value is reported as -3.39%.
With CCOC(=O)C(C)O (stereo not given) the “activity change, negative = cytotoxicity” value was 10.6% [at 81.1 µM].
For CC(CO)(CO)C(=O)O, the “activity change, negative = cytotoxicity” value was -1.74% [at 81.1 µM].
For O=C1OC[C@H](Cc2cccc(O)c2)[C@H]1Cc1cccc(O)c1, the “activity change, negative = cytotoxicity” value was 2.19% [at 29.1 µM].
In the case of CCCCCCCCCCCC(=O)OCC(O)CO (stereo not given), the “activity change, negative = cytotoxicity” value is reported as 10.3%.
With O=C(c1ccccc1)C1CCC1 the “activity change, negative = cytotoxicity” value was 2.56%.
For CCCCCCCCCCCCCCCCCC(=O)OCC(CC)CCCC (stereo not given), the “activity change, negative = cytotoxicity” value was 2.36%.
In the case of CC1CCC(C(C)CS)CC1S (stereo not given), the “activity change, negative = cytotoxicity” value is reported as 1.28%.
For O=C(/C=C/c1ccc([N+](=O)[O-])cc1)c1ccccc1, the “activity change, negative = cytotoxicity” value was -8.8%.
In the case of Nc1ccn([C@H]2CS[C@@H](CO)O2)c(=O)n1, the “activity change, negative = cytotoxicity” value is reported as 4.35%.
With CC(O)Cn1cnc2c1c(=O)n(C)c(=O)n2C (stereo not given) the “activity change, negative = cytotoxicity” value was 0.0456%.
For SCCc1cnccn1, the “activity change, negative = cytotoxicity” value was -20.2%.
With COc1cc(S(=O)(=O)Nc2ccccc2)c(OC)cc1N the “activity change, negative = cytotoxicity” value was -4.88%.
For CC[C@H]1OC(=O)[C@H](C)[C@@H](O[C@H]2C[C@@](C)(OC)[C@@H](O)[C@H](C)O2)[C@H](C)[C@@H](O[C@@H]2O[C@H](C)C[C@H](N(C)C)[C@H]2O)[C@](C)(O)C[C@@H](C)CN(C)[C@H](C)[C@@H](O)[C@]1(C)O, the “activity change, negative = cytotoxicity” value was -13.6%.
In the case of CCNc1nc(N)nc(Cl)n1, the “activity change, negative = cytotoxicity” value is reported as 15.1%.

Source: PubChem BioAssay (Tox21)
% is scaled to controls: 0 for no effect and ±100 for the full control effect.
